# Source: PMC7862700, “An all-to-all approach to the identification of sequence-specific readers for epigenetic DNA modifications on cytosine”
# Legend:
# Test in all cases: DAPPL (digital affinity profiling via proximity ligation, sequencing); 10 mM Tris-HCl pH 7.5, 50 mM NaCl, 1 mM DTT, 4% glycerol, room temperature, 30 min; GST-TFs on glutathione beads, 16-mer random dsDNA library, 0.1% formaldehyde crosslink after washing; high values mean tight binding
# FLI1 = molecular target: T1, FLI1 (Homo sapiens, UniProt Q01543 1-452); conditions: protein: recombinant; tags: N-terminal GST; dsDNA, one strand shown
# T1 sequence: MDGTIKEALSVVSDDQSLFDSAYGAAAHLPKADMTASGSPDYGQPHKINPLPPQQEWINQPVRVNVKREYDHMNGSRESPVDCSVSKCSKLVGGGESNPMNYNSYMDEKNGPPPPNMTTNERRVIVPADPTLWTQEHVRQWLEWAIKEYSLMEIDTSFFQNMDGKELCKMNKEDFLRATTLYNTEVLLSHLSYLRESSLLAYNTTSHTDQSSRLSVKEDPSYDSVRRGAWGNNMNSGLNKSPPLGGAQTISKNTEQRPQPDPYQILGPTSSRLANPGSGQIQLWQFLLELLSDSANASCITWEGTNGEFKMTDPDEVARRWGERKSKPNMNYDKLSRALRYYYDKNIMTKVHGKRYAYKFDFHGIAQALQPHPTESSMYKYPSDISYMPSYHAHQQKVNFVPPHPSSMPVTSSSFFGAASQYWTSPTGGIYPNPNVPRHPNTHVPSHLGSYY
# Method in brief: (§1)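 After expression in yeast as GST fusions, human transcription factors were bound to glutathione beads, DNA-barcoded and mixed with a tag-only sample. The pools were incubated with 200 nmole of a 16-mer random double-stranded DNA library in Tris/NaCl/DTT/glycerol buffer (30 min, room temperature), washed and crosslinked with 0.1% formaldehyde. Proximity ligation with BsaI/T4 ligase ran for 1 h at 37 °C, before PCR amplification and sequencing on an Illumina NextSeq500. Binding signal is a hexamer's read frequency for a factor divided by its frequency for the tag-only sample.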
# ELK1 = molecular target: T2, ELK1 (Homo sapiens, UniProt P19419 1-428); conditions: protein: recombinant; tags: N-terminal GST; dsDNA, one strand shown
# T2 sequence: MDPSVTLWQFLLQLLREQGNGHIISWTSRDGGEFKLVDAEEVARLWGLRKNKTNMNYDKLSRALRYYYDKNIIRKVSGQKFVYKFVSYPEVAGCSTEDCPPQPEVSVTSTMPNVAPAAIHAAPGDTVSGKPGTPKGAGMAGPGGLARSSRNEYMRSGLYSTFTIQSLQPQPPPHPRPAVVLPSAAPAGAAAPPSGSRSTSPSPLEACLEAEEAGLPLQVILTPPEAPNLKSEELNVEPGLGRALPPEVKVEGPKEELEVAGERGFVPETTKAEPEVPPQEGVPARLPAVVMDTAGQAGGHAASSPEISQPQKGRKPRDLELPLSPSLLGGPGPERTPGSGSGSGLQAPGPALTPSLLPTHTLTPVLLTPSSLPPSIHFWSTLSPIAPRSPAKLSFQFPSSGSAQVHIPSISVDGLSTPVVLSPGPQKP
# Method in brief: as §1
# GABPA = molecular target: T3, GABPA (Homo sapiens, UniProt Q06546 1-454); conditions: protein: recombinant; tags: N-terminal GST; dsDNA, one strand shown
# T3 sequence: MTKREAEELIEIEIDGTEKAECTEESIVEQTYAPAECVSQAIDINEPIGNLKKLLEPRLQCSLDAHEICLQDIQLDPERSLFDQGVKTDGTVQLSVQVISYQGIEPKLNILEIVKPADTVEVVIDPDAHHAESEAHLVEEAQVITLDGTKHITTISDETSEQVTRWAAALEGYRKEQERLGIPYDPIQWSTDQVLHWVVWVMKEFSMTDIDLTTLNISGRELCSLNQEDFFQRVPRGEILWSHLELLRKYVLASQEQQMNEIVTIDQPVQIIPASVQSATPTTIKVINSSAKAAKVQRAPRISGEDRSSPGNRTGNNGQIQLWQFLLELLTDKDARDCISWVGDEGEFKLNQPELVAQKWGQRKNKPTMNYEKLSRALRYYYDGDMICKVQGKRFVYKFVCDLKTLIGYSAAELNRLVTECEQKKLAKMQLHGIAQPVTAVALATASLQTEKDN
# Method in brief: as §1
# ERG = molecular target: T4, ERG (Homo sapiens, UniProt P11308 1-479); conditions: protein: recombinant; tags: N-terminal GST; dsDNA, one strand shown
# T4 sequence: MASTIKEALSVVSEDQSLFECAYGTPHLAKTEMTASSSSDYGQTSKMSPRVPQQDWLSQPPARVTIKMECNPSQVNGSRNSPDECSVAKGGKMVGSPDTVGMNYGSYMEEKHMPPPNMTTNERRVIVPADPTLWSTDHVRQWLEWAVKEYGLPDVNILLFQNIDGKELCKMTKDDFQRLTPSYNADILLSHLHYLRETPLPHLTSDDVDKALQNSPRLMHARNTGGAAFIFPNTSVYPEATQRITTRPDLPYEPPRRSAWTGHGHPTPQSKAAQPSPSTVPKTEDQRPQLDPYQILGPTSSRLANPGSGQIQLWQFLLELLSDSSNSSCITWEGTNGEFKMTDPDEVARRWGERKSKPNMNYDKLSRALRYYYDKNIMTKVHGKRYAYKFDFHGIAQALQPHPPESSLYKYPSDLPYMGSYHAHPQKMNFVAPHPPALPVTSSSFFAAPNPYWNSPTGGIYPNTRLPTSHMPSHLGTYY
# Method in brief: as §1
# ELF1 = ELF1 (Homo sapiens, UniProt P32519 1-619); conditions: protein: recombinant; tags: N-terminal GST; dsDNA, one strand shown
# Chain of ELF1 (P32519 whole entry): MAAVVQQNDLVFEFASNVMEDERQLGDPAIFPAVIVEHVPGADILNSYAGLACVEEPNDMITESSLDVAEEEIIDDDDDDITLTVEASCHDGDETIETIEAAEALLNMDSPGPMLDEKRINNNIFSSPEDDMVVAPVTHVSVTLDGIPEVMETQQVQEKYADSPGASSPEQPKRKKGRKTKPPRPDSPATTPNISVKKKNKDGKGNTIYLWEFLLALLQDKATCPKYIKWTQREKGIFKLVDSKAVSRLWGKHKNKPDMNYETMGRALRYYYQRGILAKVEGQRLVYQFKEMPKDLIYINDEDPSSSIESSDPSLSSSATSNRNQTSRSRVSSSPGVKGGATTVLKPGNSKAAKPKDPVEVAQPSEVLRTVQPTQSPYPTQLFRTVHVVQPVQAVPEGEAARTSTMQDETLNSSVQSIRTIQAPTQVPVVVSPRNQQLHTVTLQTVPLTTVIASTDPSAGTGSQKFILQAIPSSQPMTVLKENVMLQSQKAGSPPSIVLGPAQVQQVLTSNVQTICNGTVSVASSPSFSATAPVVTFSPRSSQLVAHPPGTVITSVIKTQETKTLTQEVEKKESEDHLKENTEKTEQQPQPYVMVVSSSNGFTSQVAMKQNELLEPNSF
# Method in brief: as §1
# EHF = molecular target: T5, EHF (Homo sapiens, UniProt Q9NZC4 1-300); conditions: protein: recombinant; tags: N-terminal GST; dsDNA, one strand shown
# T5 sequence: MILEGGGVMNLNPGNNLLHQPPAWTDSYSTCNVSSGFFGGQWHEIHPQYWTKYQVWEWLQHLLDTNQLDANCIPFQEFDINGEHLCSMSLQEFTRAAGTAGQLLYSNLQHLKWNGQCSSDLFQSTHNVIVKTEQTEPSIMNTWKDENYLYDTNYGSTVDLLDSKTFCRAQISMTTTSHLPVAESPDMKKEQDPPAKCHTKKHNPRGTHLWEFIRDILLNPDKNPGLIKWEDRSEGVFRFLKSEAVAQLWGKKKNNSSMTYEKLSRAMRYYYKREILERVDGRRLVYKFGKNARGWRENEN
# Method in brief: as §1
# SPI1 = SPI1 (Homo sapiens, UniProt P17947 1-270); conditions: protein: recombinant; tags: N-terminal GST; dsDNA, one strand shown
# Method in brief: as §1
# SPIB = SPIB (Homo sapiens, UniProt Q01892 1-262); conditions: protein: recombinant; tags: N-terminal GST; dsDNA, one strand shown
# Chain of SPIB (Q01892 whole entry): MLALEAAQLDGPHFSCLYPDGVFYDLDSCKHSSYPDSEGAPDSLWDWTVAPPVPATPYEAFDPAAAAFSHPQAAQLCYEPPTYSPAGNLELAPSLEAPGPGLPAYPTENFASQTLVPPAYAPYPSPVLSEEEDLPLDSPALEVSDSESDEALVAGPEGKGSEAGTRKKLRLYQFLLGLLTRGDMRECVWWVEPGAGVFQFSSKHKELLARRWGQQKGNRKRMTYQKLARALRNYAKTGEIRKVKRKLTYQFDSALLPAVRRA
# Method in brief: as §1
# ELK3 = molecular target: T6, ELK3 (Homo sapiens, UniProt P41970 1-407); conditions: protein: recombinant; tags: N-terminal GST; dsDNA, one strand shown
# T6 sequence: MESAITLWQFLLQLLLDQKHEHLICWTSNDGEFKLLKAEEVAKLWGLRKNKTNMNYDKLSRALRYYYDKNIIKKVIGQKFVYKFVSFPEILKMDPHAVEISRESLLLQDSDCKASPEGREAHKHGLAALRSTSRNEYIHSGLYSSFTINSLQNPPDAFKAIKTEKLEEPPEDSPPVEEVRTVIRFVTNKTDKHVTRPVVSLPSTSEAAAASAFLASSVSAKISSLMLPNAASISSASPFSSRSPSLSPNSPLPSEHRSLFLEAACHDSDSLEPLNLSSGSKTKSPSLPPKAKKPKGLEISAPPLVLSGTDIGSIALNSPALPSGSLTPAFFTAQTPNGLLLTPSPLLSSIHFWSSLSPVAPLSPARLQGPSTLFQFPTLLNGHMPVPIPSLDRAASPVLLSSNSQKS
# Method in brief: as §1
# FEV = molecular target: T7, FEV (Homo sapiens, UniProt Q99581 1-238); conditions: protein: recombinant; tags: N-terminal GST; dsDNA, one strand shown
# T7 sequence: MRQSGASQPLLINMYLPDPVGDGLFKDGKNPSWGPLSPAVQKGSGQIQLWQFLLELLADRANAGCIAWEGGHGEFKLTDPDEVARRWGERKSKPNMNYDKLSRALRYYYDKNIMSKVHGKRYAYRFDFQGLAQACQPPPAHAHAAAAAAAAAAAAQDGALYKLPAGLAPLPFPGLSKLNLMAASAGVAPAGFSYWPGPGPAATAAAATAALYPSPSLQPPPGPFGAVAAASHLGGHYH
# Method in brief: as §1
# ETV5 = ETV5 (Homo sapiens, UniProt P41161 1-510); conditions: protein: recombinant; tags: N-terminal GST; dsDNA, one strand shown
# Chain of ETV5 (P41161 whole entry): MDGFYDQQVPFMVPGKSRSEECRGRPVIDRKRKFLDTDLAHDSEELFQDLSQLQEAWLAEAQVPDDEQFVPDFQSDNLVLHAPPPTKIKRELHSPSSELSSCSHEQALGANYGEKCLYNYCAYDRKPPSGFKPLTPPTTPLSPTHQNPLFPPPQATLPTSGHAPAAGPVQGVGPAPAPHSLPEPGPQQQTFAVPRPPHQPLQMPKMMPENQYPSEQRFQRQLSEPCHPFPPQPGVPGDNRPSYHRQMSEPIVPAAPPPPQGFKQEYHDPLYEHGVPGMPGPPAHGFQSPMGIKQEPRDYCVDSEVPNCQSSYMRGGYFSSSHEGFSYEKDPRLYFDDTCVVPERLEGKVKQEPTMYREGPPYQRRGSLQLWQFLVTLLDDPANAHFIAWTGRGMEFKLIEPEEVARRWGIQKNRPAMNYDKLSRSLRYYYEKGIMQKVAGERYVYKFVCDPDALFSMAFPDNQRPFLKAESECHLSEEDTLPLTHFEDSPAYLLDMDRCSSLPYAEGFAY
# Method in brief: as §1
# HSF1 = HSF1 (Homo sapiens, UniProt Q00613 1-529); conditions: protein: recombinant; tags: N-terminal GST; chain copies: 3; dsDNA, one strand shown
# Chain of HSF1 (Q00613 whole entry): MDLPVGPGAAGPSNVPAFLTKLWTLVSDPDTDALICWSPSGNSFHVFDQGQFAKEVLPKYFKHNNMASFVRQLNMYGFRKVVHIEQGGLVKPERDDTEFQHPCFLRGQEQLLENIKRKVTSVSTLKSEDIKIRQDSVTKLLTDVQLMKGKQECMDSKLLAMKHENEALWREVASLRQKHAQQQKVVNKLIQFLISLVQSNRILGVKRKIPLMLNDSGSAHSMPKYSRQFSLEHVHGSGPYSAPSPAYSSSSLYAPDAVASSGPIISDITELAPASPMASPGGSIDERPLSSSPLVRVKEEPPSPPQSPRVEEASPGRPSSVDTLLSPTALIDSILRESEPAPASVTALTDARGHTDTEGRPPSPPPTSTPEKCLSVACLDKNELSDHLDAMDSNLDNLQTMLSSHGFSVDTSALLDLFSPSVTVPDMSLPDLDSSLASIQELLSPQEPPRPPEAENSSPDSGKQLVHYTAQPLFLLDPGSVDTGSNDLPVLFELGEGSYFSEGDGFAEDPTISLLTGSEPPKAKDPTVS
# Method in brief: as §1
# SPIC = molecular target: T8, SPIC (Homo sapiens, UniProt Q8N5J4 1-248); conditions: protein: recombinant; tags: N-terminal GST; dsDNA, one strand shown
# T8 sequence: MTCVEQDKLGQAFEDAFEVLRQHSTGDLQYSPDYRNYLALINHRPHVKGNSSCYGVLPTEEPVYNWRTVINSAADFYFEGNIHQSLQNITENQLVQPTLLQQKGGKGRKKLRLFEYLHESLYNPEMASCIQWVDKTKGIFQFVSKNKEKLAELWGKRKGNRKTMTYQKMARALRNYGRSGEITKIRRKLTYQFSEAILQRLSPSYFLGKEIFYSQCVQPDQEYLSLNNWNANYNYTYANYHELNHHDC
# Method in brief: as §1
# ELF4 = ELF4 (Homo sapiens, UniProt Q99607 1-663); conditions: protein: recombinant; tags: N-terminal GST; dsDNA, one strand shown
# Chain of ELF4 (Q99607 whole entry): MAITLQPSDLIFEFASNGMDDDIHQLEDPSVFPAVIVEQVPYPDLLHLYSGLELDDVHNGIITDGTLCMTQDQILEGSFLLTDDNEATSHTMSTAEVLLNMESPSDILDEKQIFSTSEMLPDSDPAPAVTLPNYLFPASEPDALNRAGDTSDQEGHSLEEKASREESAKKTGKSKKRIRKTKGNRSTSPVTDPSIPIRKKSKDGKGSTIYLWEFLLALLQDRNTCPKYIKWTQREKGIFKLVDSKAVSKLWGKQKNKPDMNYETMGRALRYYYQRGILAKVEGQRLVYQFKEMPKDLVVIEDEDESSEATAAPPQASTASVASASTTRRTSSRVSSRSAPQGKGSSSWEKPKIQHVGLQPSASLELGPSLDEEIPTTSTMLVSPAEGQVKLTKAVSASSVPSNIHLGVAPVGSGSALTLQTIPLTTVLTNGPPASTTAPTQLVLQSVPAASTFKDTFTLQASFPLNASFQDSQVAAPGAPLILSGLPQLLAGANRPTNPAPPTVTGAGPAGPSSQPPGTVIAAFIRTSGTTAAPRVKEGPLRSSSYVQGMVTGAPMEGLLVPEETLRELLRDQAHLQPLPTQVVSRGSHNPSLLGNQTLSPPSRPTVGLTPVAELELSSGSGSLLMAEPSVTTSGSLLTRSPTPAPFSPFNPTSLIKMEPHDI
# Method in brief: as §1
# ELK4 = molecular target: T9, ELK4 (Homo sapiens, UniProt P28324-2 1-405); conditions: protein: recombinant; tags: N-terminal GST; dsDNA, one strand shown
# T9 sequence: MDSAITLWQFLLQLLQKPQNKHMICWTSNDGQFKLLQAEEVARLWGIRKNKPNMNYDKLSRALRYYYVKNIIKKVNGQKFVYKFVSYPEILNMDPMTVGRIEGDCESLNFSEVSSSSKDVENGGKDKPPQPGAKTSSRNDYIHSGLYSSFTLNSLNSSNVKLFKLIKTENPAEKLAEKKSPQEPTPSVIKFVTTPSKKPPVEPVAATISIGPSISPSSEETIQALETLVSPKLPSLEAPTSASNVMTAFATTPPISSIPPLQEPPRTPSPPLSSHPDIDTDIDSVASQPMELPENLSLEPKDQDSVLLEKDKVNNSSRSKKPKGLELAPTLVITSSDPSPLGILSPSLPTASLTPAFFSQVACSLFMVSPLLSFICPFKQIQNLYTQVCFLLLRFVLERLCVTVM
# Method in brief: as §1
# ETV2 = molecular target: T10, ETV2 (Homo sapiens, UniProt O00321 1-342); conditions: protein: recombinant; tags: N-terminal GST; dsDNA, one strand shown
# T10 sequence: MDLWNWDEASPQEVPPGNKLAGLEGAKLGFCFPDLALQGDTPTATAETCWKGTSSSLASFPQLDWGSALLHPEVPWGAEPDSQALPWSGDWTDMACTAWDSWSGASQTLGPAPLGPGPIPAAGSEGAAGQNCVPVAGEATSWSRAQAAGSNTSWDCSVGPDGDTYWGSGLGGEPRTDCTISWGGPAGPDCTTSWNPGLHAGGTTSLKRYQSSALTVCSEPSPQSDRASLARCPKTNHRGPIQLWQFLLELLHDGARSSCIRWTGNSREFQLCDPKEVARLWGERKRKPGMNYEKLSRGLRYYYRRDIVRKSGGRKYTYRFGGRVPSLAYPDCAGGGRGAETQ
# Method in brief: as §1
# ELF3 = molecular target: T11, ELF3 (Homo sapiens, UniProt P78545 1-371); conditions: protein: recombinant; tags: N-terminal GST; dsDNA, one strand shown
# T11 sequence: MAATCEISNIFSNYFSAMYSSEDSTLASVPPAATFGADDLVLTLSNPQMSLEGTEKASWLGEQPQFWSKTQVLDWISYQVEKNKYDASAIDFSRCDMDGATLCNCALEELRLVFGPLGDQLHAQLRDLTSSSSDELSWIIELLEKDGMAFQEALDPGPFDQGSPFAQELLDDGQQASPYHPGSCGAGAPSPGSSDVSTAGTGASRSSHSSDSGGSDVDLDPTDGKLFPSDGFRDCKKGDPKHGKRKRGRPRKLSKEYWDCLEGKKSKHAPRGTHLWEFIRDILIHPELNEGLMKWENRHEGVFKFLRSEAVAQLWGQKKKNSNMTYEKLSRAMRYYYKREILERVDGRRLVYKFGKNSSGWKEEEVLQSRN
# Method in brief: as §1
# CRX = CRX (Homo sapiens, UniProt O43186 1-299); conditions: protein: recombinant; tags: N-terminal GST; dsDNA, one strand shown
# Chain of CRX (O43186 whole entry): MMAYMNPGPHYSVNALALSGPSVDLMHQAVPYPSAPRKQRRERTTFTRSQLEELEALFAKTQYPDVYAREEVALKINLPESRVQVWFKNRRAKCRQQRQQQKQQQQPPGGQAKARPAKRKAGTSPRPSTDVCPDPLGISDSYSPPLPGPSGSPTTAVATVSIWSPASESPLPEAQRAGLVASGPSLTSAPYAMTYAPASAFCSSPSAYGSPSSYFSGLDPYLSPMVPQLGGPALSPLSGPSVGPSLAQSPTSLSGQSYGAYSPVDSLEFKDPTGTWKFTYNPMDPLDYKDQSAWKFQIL
# Method in brief: as §1
# ETV1 = ETV1 (Homo sapiens, UniProt P50549 1-477); conditions: protein: recombinant; tags: N-terminal GST; dsDNA, one strand shown
# Chain of ETV1 (P50549 whole entry): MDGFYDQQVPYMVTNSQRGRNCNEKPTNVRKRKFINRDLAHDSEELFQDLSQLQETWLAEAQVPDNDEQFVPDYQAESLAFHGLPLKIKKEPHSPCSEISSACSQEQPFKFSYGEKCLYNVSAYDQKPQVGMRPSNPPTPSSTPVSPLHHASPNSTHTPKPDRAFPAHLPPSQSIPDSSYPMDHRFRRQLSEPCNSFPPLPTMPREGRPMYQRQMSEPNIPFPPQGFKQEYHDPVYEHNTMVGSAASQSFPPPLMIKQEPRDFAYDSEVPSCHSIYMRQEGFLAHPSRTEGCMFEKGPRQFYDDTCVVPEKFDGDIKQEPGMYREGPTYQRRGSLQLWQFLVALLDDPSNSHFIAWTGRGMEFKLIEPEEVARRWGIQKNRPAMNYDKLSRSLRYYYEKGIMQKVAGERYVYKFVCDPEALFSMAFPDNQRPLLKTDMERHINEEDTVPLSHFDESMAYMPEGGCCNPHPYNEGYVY
# Method in brief: as §1
sequence,measurement,setting,value
GATATA,binding signal,FLI1,"1.12 fold enrichment (6-mer frequency, TF over GST control)"
same,binding signal,ELK1,"1.06 fold enrichment (6-mer frequency, TF over GST control)"
same,binding signal,GABPA,"1.15 fold enrichment (6-mer frequency, TF over GST control)"
same,binding signal,ERG,"1.13 fold enrichment (6-mer frequency, TF over GST control)"
same,binding signal,ELF1,"1.09 fold enrichment (6-mer frequency, TF over GST control)"
same,binding signal,EHF,"1.18 fold enrichment (6-mer frequency, TF over GST control)"
same,binding signal,SPI1,"1.09 fold enrichment (6-mer frequency, TF over GST control)"
same,binding signal,SPIB,"1.06 fold enrichment (6-mer frequency, TF over GST control)"
same,binding signal,ELK3,"1.17 fold enrichment (6-mer frequency, TF over GST control)"
same,binding signal,FEV,"1.08 fold enrichment (6-mer frequency, TF over GST control)"
same,binding signal,ETV5,"1.13 fold enrichment (6-mer frequency, TF over GST control)"
same,binding signal,HSF1,"1.09 fold enrichment (6-mer frequency, TF over GST control)"
same,binding signal,SPIC,"1.13 fold enrichment (6-mer frequency, TF over GST control)"
same,binding signal,ELF4,"1.06 fold enrichment (6-mer frequency, TF over GST control)"
same,binding signal,ELK4,"1.18 fold enrichment (6-mer frequency, TF over GST control)"
same,binding signal,ETV2,"1.19 fold enrichment (6-mer frequency, TF over GST control)"
same,binding signal,ELF3,"1.33 fold enrichment (6-mer frequency, TF over GST control)"
same,binding signal,CRX,"1.19 fold enrichment (6-mer frequency, TF over GST control)"
same,binding signal,ETV1,"1.08 fold enrichment (6-mer frequency, TF over GST control)"
